How the values were obtained:
Assay in all cases: DAPPL (digital affinity profiling via proximity ligation, sequencing); 10 mM Tris-HCl pH 7.5, 50 mM NaCl, 1 mM DTT, 4% glycerol, room temperature, 30 min; GST-TFs on glutathione beads, 16-mer random dsDNA library, 0.1% formaldehyde crosslink after washing; high values mean tight binding
Details in all cases: protein: recombinant; tags: N-terminal GST; dsDNA, one strand shown
FLI1 = biological target: T1, FLI1 (Homo sapiens, UniProt Q01543 1-452)
T1 sequence: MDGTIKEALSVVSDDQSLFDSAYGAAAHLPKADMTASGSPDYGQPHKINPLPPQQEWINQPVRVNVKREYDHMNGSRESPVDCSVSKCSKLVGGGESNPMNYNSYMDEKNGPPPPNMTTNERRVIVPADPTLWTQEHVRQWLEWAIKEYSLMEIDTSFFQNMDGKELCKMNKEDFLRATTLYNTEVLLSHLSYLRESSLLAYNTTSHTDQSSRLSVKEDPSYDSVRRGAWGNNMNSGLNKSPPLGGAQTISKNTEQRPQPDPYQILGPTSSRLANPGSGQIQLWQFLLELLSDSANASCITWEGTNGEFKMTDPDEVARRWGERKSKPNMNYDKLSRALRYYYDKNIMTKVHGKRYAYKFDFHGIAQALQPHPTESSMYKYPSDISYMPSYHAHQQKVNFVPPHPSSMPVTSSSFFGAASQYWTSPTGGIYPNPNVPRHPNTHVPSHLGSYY
Summary of the method: (§1)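 Sequencing on an Illumina NextSeq500 followed washing, crosslinking with 0.1% formaldehyde, proximity ligation (BsaI/T4 ligase, 1 h, 37 °C) and PCR amplification of pools that had been incubated for 30 min at room temperature with 200 nmole of a random double-stranded 16-mer DNA library in Tris/NaCl/DTT/glycerol buffer. Each pool held DNA-barcoded human transcription factors, expressed in yeast as GST fusions and captured on glutathione beads, plus a tag-only sample. Binding signal is a hexamer's read frequency for a factor divided by its frequency in the tag-only sample.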

ELK1 = biological target: T2, ELK1 (Homo sapiens, UniProt P19419 1-428)
T2 sequence: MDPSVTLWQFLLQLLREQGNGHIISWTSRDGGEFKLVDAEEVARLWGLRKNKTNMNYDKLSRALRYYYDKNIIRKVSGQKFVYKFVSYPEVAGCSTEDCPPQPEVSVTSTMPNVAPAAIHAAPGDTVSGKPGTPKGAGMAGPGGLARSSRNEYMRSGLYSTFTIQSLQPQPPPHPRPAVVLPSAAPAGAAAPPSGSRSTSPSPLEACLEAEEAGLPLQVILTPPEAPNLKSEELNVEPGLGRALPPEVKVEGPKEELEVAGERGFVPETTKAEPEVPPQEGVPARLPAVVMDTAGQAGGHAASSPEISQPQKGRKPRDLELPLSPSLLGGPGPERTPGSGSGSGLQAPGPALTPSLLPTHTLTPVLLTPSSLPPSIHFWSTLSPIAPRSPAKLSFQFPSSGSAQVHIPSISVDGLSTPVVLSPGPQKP
Summary of the method: as §1

GABPA = biological target: T3, GABPA (Homo sapiens, UniProt Q06546 1-454)
T3 sequence: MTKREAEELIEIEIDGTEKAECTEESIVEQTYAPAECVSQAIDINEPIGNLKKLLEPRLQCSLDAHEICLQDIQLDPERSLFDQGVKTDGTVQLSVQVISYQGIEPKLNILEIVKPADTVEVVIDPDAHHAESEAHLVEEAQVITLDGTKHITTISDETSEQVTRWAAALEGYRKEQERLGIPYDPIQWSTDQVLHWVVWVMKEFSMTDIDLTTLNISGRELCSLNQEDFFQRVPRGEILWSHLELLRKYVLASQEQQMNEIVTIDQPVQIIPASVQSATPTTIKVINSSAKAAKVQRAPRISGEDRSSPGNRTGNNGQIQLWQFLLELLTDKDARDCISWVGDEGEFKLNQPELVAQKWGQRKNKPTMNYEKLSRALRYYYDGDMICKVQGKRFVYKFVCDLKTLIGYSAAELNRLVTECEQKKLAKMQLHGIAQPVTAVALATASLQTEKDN
Summary of the method: as §1

ERG = biological target: T4, ERG (Homo sapiens, UniProt P11308 1-479)
T4 sequence: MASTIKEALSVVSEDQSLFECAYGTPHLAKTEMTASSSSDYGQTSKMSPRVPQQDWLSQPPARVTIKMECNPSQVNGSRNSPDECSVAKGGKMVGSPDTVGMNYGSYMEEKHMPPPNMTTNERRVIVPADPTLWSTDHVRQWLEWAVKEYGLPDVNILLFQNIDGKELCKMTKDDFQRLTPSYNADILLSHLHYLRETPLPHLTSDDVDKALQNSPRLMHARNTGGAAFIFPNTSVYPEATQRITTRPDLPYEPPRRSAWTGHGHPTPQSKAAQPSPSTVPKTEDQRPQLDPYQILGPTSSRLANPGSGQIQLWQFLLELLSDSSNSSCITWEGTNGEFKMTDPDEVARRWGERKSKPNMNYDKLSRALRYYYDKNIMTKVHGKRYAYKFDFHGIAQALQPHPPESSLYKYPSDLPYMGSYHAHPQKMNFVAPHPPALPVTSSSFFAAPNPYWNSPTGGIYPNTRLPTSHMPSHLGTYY
Summary of the method: as §1

ELF1 = ELF1 (Homo sapiens, UniProt P32519 1-619)
Summary of the method: as §1

EHF = biological target: T5, EHF (Homo sapiens, UniProt Q9NZC4 1-300)
T5 sequence: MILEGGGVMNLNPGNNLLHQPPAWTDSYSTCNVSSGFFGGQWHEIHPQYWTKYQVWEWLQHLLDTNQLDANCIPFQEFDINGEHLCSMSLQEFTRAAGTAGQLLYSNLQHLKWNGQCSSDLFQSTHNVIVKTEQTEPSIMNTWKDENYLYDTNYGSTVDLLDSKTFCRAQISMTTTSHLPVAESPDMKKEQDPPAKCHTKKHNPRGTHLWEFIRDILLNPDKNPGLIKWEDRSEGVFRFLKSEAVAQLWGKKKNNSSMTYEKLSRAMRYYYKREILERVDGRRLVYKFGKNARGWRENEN
Summary of the method: as §1

SPI1 = SPI1 (Homo sapiens, UniProt P17947 1-270)
Summary of the method: as §1

SPIB = SPIB (Homo sapiens, UniProt Q01892 1-262)
Summary of the method: as §1

ELK3 = biological target: T6, ELK3 (Homo sapiens, UniProt P41970 1-407)
T6 sequence: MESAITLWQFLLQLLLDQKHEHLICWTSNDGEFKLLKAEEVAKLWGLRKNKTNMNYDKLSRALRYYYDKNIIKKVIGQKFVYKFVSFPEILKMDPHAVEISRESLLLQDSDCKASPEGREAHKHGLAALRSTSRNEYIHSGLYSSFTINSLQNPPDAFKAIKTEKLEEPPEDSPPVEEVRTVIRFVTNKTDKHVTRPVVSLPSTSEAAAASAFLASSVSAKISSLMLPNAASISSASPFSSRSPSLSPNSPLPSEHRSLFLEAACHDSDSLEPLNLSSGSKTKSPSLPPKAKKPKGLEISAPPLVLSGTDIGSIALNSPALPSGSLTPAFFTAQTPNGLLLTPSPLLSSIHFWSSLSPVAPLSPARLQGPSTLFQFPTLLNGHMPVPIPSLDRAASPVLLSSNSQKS
Summary of the method: as §1

FEV = biological target: T7, FEV (Homo sapiens, UniProt Q99581 1-238)
T7 sequence: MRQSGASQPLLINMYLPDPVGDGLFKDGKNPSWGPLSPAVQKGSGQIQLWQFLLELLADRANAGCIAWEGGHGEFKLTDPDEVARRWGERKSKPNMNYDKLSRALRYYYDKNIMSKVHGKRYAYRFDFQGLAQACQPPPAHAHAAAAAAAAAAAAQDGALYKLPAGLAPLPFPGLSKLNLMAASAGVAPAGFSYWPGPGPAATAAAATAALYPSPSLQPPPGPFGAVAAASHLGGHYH
Summary of the method: as §1

ETV5 = ETV5 (Homo sapiens, UniProt P41161 1-510)
Summary of the method: as §1

SPIC = biological target: T8, SPIC (Homo sapiens, UniProt Q8N5J4 1-248)
T8 sequence: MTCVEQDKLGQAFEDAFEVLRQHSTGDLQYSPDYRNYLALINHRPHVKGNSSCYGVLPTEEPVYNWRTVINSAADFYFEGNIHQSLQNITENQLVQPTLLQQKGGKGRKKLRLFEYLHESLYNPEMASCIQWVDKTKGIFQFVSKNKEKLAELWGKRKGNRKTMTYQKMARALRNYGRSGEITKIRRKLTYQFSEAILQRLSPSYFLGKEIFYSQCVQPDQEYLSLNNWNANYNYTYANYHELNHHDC
Summary of the method: as §1

ELF4 = ELF4 (Homo sapiens, UniProt Q99607 1-663)
Summary of the method: as §1

ELK4 = biological target: T9, ELK4 (Homo sapiens, UniProt P28324-2 1-405)
T9 sequence: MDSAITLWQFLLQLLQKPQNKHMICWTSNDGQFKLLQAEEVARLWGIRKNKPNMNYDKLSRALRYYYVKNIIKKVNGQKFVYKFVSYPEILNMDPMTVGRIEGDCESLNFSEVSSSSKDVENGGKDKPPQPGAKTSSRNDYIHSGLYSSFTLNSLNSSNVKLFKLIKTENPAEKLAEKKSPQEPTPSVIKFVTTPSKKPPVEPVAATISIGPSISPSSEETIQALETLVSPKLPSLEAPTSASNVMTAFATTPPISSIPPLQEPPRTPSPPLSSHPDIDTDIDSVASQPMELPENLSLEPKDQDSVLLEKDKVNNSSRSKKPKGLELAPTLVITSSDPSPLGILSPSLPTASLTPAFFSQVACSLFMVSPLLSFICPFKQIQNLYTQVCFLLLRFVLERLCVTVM
Summary of the method: as §1

ETV2 = biological target: T10, ETV2 (Homo sapiens, UniProt O00321 1-342)
T10 sequence: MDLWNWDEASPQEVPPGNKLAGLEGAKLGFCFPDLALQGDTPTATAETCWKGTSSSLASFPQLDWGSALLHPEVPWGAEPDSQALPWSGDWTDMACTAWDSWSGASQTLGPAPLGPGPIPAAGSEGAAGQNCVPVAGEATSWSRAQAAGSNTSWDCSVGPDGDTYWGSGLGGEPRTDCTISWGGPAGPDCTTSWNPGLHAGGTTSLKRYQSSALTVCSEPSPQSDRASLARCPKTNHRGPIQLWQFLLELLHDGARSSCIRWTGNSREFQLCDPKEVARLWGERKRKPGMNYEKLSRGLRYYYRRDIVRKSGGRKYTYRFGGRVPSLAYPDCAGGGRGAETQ
Summary of the method: as §1

ELF3 = biological target: T11, ELF3 (Homo sapiens, UniProt P78545 1-371)
T11 sequence: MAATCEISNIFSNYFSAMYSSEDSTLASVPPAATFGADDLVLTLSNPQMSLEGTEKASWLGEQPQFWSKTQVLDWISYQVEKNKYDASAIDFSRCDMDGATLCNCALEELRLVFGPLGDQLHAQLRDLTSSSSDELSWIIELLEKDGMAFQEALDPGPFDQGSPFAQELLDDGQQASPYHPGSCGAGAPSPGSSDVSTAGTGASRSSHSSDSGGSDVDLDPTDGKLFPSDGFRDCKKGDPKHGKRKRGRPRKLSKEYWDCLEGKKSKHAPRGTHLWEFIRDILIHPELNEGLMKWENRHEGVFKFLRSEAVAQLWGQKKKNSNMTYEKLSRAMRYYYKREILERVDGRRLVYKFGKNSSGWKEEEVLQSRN
Summary of the method: as §1

ETV1 = ETV1 (Homo sapiens, UniProt P50549 1-477)
Summary of the method: as §1

Chain of ELF1 (P32519 whole entry): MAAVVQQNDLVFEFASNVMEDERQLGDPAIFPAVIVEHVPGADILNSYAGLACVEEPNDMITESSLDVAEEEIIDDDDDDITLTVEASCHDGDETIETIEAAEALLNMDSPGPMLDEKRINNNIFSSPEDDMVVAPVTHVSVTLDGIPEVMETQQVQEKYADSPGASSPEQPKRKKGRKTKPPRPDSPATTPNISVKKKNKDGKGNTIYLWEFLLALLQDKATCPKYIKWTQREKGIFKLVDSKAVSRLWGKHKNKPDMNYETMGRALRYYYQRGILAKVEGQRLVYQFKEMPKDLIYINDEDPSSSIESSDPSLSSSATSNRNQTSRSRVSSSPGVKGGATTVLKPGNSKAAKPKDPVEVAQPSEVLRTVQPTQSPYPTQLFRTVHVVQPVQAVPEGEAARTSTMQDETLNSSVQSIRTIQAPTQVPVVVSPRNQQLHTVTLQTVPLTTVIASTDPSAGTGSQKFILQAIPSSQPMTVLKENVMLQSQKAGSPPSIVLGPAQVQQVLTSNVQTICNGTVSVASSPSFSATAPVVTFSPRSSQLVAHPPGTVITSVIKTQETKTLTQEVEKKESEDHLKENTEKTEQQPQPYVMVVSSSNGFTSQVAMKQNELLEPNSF
Chain of ELF4 (Q99607 whole entry): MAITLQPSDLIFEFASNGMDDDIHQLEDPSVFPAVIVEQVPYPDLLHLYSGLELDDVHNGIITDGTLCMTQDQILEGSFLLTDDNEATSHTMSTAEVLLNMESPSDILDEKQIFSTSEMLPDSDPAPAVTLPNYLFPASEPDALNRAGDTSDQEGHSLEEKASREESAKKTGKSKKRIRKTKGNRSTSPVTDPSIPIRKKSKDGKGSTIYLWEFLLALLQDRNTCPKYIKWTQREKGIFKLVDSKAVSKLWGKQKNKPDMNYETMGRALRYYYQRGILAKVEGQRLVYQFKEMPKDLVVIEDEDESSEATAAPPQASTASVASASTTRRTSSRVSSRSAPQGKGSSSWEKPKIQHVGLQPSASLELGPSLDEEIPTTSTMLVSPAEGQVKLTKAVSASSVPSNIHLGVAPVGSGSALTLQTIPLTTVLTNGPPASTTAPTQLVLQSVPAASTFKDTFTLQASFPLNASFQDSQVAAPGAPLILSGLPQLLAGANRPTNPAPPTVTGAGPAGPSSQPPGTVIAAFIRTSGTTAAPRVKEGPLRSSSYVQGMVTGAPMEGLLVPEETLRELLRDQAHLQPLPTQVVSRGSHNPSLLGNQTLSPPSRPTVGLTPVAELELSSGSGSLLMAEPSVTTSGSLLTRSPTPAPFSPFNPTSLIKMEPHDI
Chain of ETV1 (P50549 whole entry): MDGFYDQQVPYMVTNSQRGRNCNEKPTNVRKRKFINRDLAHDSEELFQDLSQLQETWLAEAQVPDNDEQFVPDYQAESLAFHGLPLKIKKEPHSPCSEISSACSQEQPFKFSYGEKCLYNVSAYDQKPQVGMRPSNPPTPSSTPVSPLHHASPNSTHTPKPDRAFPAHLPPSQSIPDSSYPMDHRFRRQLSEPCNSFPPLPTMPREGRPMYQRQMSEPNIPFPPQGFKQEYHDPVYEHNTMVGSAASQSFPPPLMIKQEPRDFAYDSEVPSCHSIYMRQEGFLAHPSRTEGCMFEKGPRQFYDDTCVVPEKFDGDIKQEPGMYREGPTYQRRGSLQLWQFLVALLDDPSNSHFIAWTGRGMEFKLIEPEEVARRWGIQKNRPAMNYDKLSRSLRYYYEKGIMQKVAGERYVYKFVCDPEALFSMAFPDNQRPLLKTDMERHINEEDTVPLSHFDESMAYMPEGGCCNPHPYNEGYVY
Chain of SPIB (Q01892 whole entry): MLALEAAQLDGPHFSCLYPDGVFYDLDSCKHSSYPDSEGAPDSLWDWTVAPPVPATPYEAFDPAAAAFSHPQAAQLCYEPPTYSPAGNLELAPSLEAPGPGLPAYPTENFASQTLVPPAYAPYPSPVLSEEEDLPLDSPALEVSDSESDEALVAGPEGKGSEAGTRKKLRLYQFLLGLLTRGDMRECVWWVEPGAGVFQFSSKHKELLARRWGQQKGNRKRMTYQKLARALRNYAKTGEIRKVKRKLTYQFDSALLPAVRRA
Chain of ETV5 (P41161 whole entry): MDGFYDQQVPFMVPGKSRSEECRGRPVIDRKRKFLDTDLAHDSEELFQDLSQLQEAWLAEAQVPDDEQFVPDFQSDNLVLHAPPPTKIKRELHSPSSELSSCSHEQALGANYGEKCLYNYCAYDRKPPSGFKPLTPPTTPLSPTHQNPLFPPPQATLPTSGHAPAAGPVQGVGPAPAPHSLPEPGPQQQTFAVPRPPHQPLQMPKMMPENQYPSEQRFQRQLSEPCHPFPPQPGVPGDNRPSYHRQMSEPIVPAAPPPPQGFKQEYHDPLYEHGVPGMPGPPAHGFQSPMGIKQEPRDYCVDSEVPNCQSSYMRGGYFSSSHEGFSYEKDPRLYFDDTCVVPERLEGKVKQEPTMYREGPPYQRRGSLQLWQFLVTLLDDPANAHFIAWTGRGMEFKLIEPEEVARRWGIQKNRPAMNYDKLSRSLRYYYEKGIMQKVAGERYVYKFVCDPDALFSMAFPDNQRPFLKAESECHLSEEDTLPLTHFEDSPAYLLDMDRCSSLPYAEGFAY

Sequence | binding signal (FLI1) | binding signal (ELK1) | binding signal (GABPA) | binding signal (ERG) | binding signal (ELF1) | binding signal (EHF) | binding signal (SPI1) | binding signal (SPIB) | binding signal (ELK3) | binding signal (FEV) | binding signal (ETV5) | binding signal (SPIC) | binding signal (ELF4) | binding signal (ELK4) | binding signal (ETV2) | binding signal (ELF3) | binding signal (ETV1)
GGAAAC | 1.2 fold enrichment (6-mer frequency, TF over GST control) | 1.35 fold enrichment (6-mer frequency, TF over GST control) | 1.25 fold enrichment (6-mer frequency, TF over GST control) | 1.57 fold enrichment (6-mer frequency, TF over GST control) | 1.22 fold enrichment (6-mer frequency, TF over GST control) | 1.47 fold enrichment (6-mer frequency, TF over GST control) | 1.25 fold enrichment (6-mer frequency, TF over GST control) | 1.39 fold enrichment (6-mer frequency, TF over GST control) | 1.43 fold enrichment (6-mer frequency, TF over GST control) | 1.67 fold enrichment (6-mer frequency, TF over GST control) | 1.43 fold enrichment (6-mer frequency, TF over GST control) | 1.26 fold enrichment (6-mer frequency, TF over GST control) | 1.2 fold enrichment (6-mer frequency, TF over GST control) | 1.01 fold enrichment (6-mer frequency, TF over GST control) | 1.35 fold enrichment (6-mer frequency, TF over GST control) | 1.42 fold enrichment (6-mer frequency, TF over GST control) | 1.35 fold enrichment (6-mer frequency, TF over GST control)
CCTTGT | 1.33 fold enrichment (6-mer frequency, TF over GST control) | 1.29 fold enrichment (6-mer frequency, TF over GST control) | 1.25 fold enrichment (6-mer frequency, TF over GST control) | 1.37 fold enrichment (6-mer frequency, TF over GST control) | 1.23 fold enrichment (6-mer frequency, TF over GST control) | 1.24 fold enrichment (6-mer frequency, TF over GST control) | 1.25 fold enrichment (6-mer frequency, TF over GST control) | 1.28 fold enrichment (6-mer frequency, TF over GST control) | 1.18 fold enrichment (6-mer frequency, TF over GST control) | 1.09 fold enrichment (6-mer frequency, TF over GST control) | 1.32 fold enrichment (6-mer frequency, TF over GST control) | 1.11 fold enrichment (6-mer frequency, TF over GST control) | 1.29 fold enrichment (6-mer frequency, TF over GST control) | 1.37 fold enrichment (6-mer frequency, TF over GST control) | 1.03 fold enrichment (6-mer frequency, TF over GST control) | 1.08 fold enrichment (6-mer frequency, TF over GST control) | 1.26 fold enrichment (6-mer frequency, TF over GST control)

Source: article PMC7862700, “An all-to-all approach to the identification of sequence-specific readers for epigenetic DNA modifications on cytosine”
